Screening data: PubChem BioAssay, several laboratories
Rows were chosen to be rich in hits. Some 1.5% of all compounds tested hit in one or more screens of this group.
AI-2 QS mod – modulates the Vibrio harveyi AI-2 quorum sensing system; 300,000 compounds, 0.4% hits; activity change, % at 7.5 µM; Vibrio harveyi JMH597 AI-2 luminescence/OD600 ratio, 9 h; stronger effect = lower value; strain lacks LuxN and CqsS sensors; 0 = neutral-control median; in the data active = activity change below about -75%, passing the limit was not always enough; inconclusive = no clear call, values can overlap the other calls;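 note: luminescence divided by OD600 gain over 9 h not by final OD600 alone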
HGIII-sPLA2 inh – Blocks human group III sPLA2 activity | Q9NZ20 | QFRET BODIPY PC-A2 liposome hydrolysis, fluorescence | inhibition, % at 12.2 µM | 370,000 compounds, 0.56% hits | AID 743126;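 active = inhibition above mean plus 3 SD of compounds lying within the high and low control bounds, cut at about 19% in these data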;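 note: 0% = median of test compound wells and 100% = no enzyme DMSO wells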
ARNT TACC3 PPI – disrupts binding between human ARNT and TACC3; 390,000 compounds, 0.66% hits; inhibition, % at 9.99 µM; AID 623870; Q9Y6A5; AlphaScreen His-ARNT PAS-B/GST-TACC3 binding, luminescence; TACC3 fragment carries E629A point mutation;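 active = mean inhibition of replicates at least 50% and at least half of replicates each reaching 50%; inconclusive = half or more replicates reach 50% but mean below 50%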;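 note: 0% = complete ARNT plus TACC3 wells and 100% = ARNT alone without TACC3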
Rin1 Abl inh – blocks binding of human Rin1 to Abl. inhibition, % at 7.35 µM. 360,000 compounds, 0.4% hits. TR-FRET Rin1/Abl binding, biochemical. AID 588664; in the data active = inhibition above about 5%, passing the limit was not always enough
Starred values were filed as active, the others as inactive; ? = inconclusive; . = no result shown; + = active, no number; ! = repeats disagree.

SMILES | AI-2 QS mod | HGIII-sPLA2 inh | ARNT TACC3 PPI | Rin1 Abl inh
O=C(C[C@H]1C[C@H]2c3cc(NC(=O)c4cccnc4)ccc3O[C@H]2[C@H](CO)O1)NCC(F)(F)F | . | . | -3 | .
Cc1c(Cl)cccc1NS(=O)(=O)c1ccc2c(c1)C1C=CCC1C(c1ccc(C(=O)O)cc1)N2 (stereo not drawn) | . | . | 16 | 9.2*
c1cnc2c(SCc3ccc(-c4nnco4)cc3)cccc2c1 | 5 | -1 | 59* | -1
c1cnc(N2CCN(c3nc4ccccc4n4cnnc34)CC2)nc1 | 9 | 5 | 49* | -1
Oc1c(C=NCc2ccccc2)sc2ccccc12 | -92* | 3 | 20 | 0
CCCC#Cc1cnc2c(c1)C(=O)N([C@@H](C)CO)C[C@@H](C)[C@H](CN(C)S(=O)(=O)c1cn(C)cn1)O2 | . | . | -7 | .
CCNc1nc(NCC)nc(C(=O)Nc2ccccc2)n1 | 18 | -4 | 96* | -2
CCCCNC(=S)Nc1ccc2nc3n(c(=O)c2c1)CCCCC3 | 13 | 18 | . | 0
COc1cccc(NC(=O)N[C@@H]2CC[C@@H](CC(=O)NCc3ccncn3)O[C@@H]2CO)c1 | . | . | -7 | .
O=C(CCc1ccccc1)NNC(=S)NC(=O)c1ccccc1 | -309* | 2 | 13 | 5
Clc1ccc(C(c2ccccc2Cl)C(Cl)Cl)cc1 (stereo not drawn) | . | 8 | 48* | -3
O=C(NNC(=O)c1ccccn1)c1ccc(OC(F)F)cc1 | . | 2 | 71* | 2
O=C(Nc1nnc(-c2cccnc2)o1)c1cccc(Cl)c1 | ? | -3 | 52* | 1
CN(C)C(=O)[C@H]1[C@H](CO)[C@H]2Cn3c(ccc(C4=CCCC4)c3=O)[C@H]2N1C(=O)c1ccccc1F | . | . | 0 | .
O=C(N/N=C1\C/C(=N\NC(=O)c2ccncc2)c2ccccc21)c1ccncc1 | 12 | 3 | 67* | 2
C[C@@H]1CCCCO[C@H](CN(C)Cc2ccc(C(=O)O)cc2)[C@@H](C)CN([C@@H](C)CO)C(=O)c2cc(NC(=O)CCC(F)(F)F)ccc2O1 | . | . | -9 | .
N#Cc1ccc(NC(=O)Nc2ccc(Cl)cc2)cc1 | -147* | -18 | -4 | 2
COc1ccccc1CNC(=O)C[C@H]1C[C@@H]2c3cc(NC(=O)CN(C)C)ccc3O[C@@H]2[C@H](CO)O1 | . | . | 0 | .
O=C(CNC(=O)c1ccccc1)N/N=C/c1cc(Br)ccc1O | 39 | -28 | -2 | -3
CCNC(=S)NNC(=O)c1cccn(Cc2ccc(Cl)cc2)c1=O | 12 | 13 | 44* | -4
Cc1n[nH]c(=O)nc1N/N=C/c1ccco1 | -1 | 1 | 53* | 0
O=[N+]([O-])c1ccc(N/N=C/c2cccc(O)c2)cc1 | -86* | -33 | -20 | -1
C/C=C/c1ccc([C@@H]2[C@H](CO)N(Cc3ccccn3)[C@H]2CNC(=O)CC)cc1 | . | . | 30* | .
CS(=O)(=O)Nc1ccc2c(c1)[C@@H]1C[C@H](CC(=O)NCc3ccc(Cl)cc3)O[C@H](CO)[C@@H]1O2 | . | . | -3 | .
C[C@H](CO)N1C[C@H](C)[C@H](CN(C)C(=O)Nc2ccc(F)cc2)OCCCC[C@H](C)Oc2ccc(NS(=O)(=O)c3cn(C)cn3)cc2C1=O | . | . | -14 | .
SMILES | AI-2 QS mod | HGIII-sPLA2 inh | ARNT TACC3 PPI | Rin1 Abl inh
Cc1ccc(C(=O)CC(=O)COc2ccc(Cl)cc2)cc1 | -79* | -9 | 0 | -2
C[C@H](CO)N1C[C@H](C)[C@H](CN(C)C(=O)Nc2ccccc2)Oc2ccc(NC(=O)Cc3cn(C)c4ccccc34)cc2C1=O | . | . | 1 | .
COCC(=O)Nc1ccc2c(c1)C(=O)N(C)C[C@H](OC)[C@@H](C)CN(Cc1cccnc1)[C@@H](C)CO2 | . | . | -7 | .
OCCCNc1ncnc2c1ncn2[C@H]1CN(Cc2cccs2)C[C@@H](CO)O1 | . | 7 | . | 2
Cn1c(=O)n(CCc2ccccc2)c(=O)c2c1nc1n2CCCN1Cc1ccccc1 | 30 | 1 | 11 | -2
CCc1nc(SCC(=O)NNC(=O)C(C)C)c2ccccc2n1 | 13 | 6 | 32 | -11
O=c1c2ccccc2nc(SCc2ccccc2F)n1C1CCCC1 | 17 | 4 | 47* | 0
C[C@@H]1CN([C@H](C)CO)C(=O)Cc2cc(NS(=O)(=O)c3cccs3)ccc2O[C@H]1CN(C)C(=O)Nc1ccc(F)cc1 | . | . | -1 | .
O=C(O)CN1C(=O)NC2NC(=O)NC21 (stereo not drawn) | 0 | 7 | 1 | 1
CCC(=O)N1[C@H](CO)[C@@H](c2ccc(C3=CCCC3)cc2)[C@@H]1CN(C)C(C)=O | . | . | 0 | .
CCc1nc2c(oc3ccccc32)c(=O)[nH]1 | 22 | 4 | . | -1
CC(C)N(C)c1ncnc2c1ncn2[C@H]1CN(Cc2ccccc2)C[C@@H](CO)O1 | . | 6 | . | 3
C[C@@H]1CN([C@H](C)CO)C(=O)c2cc(-c3cncnc3)cnc2O[C@H]1CN(C)C(=O)c1ccccc1F | . | . | + | .
COc1ccc(-c2nnn(-c3cc(Cl)cc(Cl)c3)c2N)cc1 | 18 | 0 | 3 | 0
CCOC(=O)C1=C(C)N=c2s/c(=C/c3cccc([N+](=O)[O-])c3O)c(=O)n2C1c1ccccc1 (stereo not drawn) | 13 | -3 | 60* | 2
O=C(Nc1ccsc1C(=O)O)c1ccc(Cl)cc1 | 24 | -2 | + | 0
CN(C)c1cccc(CNC(=O)c2ccc3nc([C@H]4C[C@H](O)[C@@H](CO)O4)[nH]c3c2)c1 | . | 18 | . | -3
S=C(NCc1ccco1)Nc1ccc(Br)cn1 | 18 | 6 | -2 | -3
C[C@@H]1CN([C@@H](C)CO)C(=O)c2cc(NC(=O)c3ccccc3)ccc2O[C@@H](C)CCCCO[C@@H]1CN(C)C(=O)CCC(F)(F)F | . | . | -8 | .
Cc1noc(C)c1NC(=O)N(C)C[C@H]1OCCCC[C@@H](C)Oc2ccc(N(C)C)cc2C(=O)N([C@@H](C)CO)C[C@H]1C | . | . | 0 | .
NCCc1cnc[nH]1 | 16 | 5 | 73*! | -4
C[C@@H]1CN([C@@H](C)CO)C(=O)Cc2cc(NC(=O)NC3CCCCC3)ccc2O[C@H]1CN(C)Cc1ccc(Oc2ccccc2)cc1 | . | . | 1 | .
COc1cc(NS(=O)(=O)c2ccc(C)cc2)c2ncccc2c1 | 2 | 19 | 6 | -1
N/C(Cc1ccc(Cl)cc1)=N\OC(=O)c1ccccc1 | -90* | -5 | . | -3
CCCCC(=O)NC(=S)NNC(=O)CCc1ccccc1 | ? | 3 | 29* | -2
O=[N+]([O-])c1ccc(Oc2cccc3cccnc23)c([N+](=O)[O-])c1 | 16 | 10 | + | 0
O=C1c2ccccc2C(=O)C12OC2c1cccc2ccccc12 (stereo not drawn) | 28 | 0 | 18 | 13*
O=C(C[C@H]1CC[C@H]2[C@@H](COC[C@H](O)CN2Cc2cc(F)ccc2F)O1)NCc1ccccc1 | . | . | 5 | .
CCCN1C[C@H](C)[C@@H](OC)CN(C)C(=O)c2cc(NC(=O)COC)ccc2OC[C@@H]1C | . | . | 9 | .
